From PubChem BioAssay (NCI) come the findings set out here.

Several values for one entry are separate records, joined by “and”; a condition that tells them apart may be missing. Equal entries are not always repeated. Compounds without any hit were thinned out: in the full panel of roughly 83,000, 20% have a hit.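 Cells were grown in 96-well plates and exposed to the test compound at a single concentration for 48 hours; results are reported as percent growth, with values below 10 considered active.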 Unmarked numbers belong to inactive results. Activity calls are given as the source filed them.

Holding throughout (assay): NCI-60 one-dose screen, 48 h (100 = growth as untreated, 0 = no growth, -100 = all killed)
What all share (details): 10 µM unless noted

Assay [1] concerns DU-145 prostate.
For assay [2], the system named is K-562 leukemia.
The test system of assay [3] is MALME-3M melanoma.
The test system of assay [4] is MDA-MB-231 breast.
The subject of assay [5] is RXF 393 renal.
In assay [6] the test system is SF-268 CNS.
Assay [7] concerns SF-295 CNS.
In assay [8] the test system is SF-539 CNS.
For assay [9], the system named is UACC-257 melanoma.

As to `O=c1c2ccccc2nc(-c2ccccc2Cl)n1-c1nnc(C(F)(F)F)s1`, the growth was 56.8% in assay [1]; 11.4% in [2]; -11.5% (active) in assay [3]; 52.3% in assay [4]; 38.9% in [5]; 38.8% in assay [6]. For the same compound, the growth in assay [7] is 12%; in [8], 19.7%; in assay [9], 30%.
On to `Cc1ccc(S(=O)(=O)n2cc([C@@]3(O)C[C@H](CSC#N)OC3=O)c3ccccc32)cc1`, for which the growth in assay [1] was 43.9%; in assay [2], 48.5%; in assay [3] it was 61.7%; in assay [4], 55.3%; in assay [5] it was 50.9%; in assay [6] it was 72.4%. In addition, the growth in assay [7] was 94.8%; in assay [8], 51.2%; in assay [9], 96.1%.
As to `O=C1C=C(N2CC2)c2ccccc2C1=O`, the growth was 12.1% in assay [1]; 9.26% (active) in assay [2]; 106% in assay [3]; 88.8% in [4]; 85.9% in assay [5]; 51.6% in assay [6]. Also, the results for the growth in [7], in assay [8] and in assay [9] were 23.6%, 63.3% and 83.1%, respectively.
With `COc1cc(/C=C\[N+](=O)[O-])ccc1OCc1ccccc1`, the growth in assay [1] was 44.3%; in assay [2] it was 0.133% (active); in assay [3] it was 77.9%; in [4], 12.5%; in assay [5], -86.1% (active); in [6] it was 19.4%. In addition, the figures for the growth in assay [7], in assay [8] and in assay [9] were 48.7%, 30.8% and 61.8%, respectively.
For the compound `CC1OC(=O)C(C(C)C)NC(=O)C(C(C)C)OC(=O)C(C(C)C)NC(=O)C(C)OC(=O)C(C(C)C)NC(=O)C(C(C)C)OC(=O)C(C(C)C)NC(=O)C(C)OC(=O)C(C(C)C)NC(=O)C(C(C)C)OC(=O)C(C(C)C)NC1=O` (configuration not stated), the growth was -60.2% (active) in [1]; -38.2% (active) in [2]; 9.37% (active) in assay [3]; -67.9% (active) in assay [4]; -63.1% (active) in assay [5]; 5.42% (active) in [6]. In addition, the growth in assay [7] is -27.1% (active); in assay [8], -91.4% (active); in assay [9], -53.5% (active).
As for `OCCNC1CCCCC1`, the growth is 107% in assay [1]; 101% in [2]; 112% in assay [3]; 114% in assay [4]; 118% in [5]; 102% in [6]. Besides, the growth in assay [7] was 111%; in assay [8], 103%; in assay [9] it was 112%.
In the case of `C#COc1cccc(Nc2ncnc3cc(NC(=O)CF)ccc23)c1`, the growth in assay [1] is 76.1% [6.25 µM]; in assay [2], 7.01% [6.25 µM] (active); in [3], 60.9% [6.25 µM]; in assay [4], 50.9% [6.25 µM]; in assay [5], 84.4% [6.25 µM]; in assay [6], 51.8% [6.25 µM]. The growth is 29.9% [6.25 µM] in assay [7], 29.3% [6.25 µM] in assay [8] and 40.4% [6.25 µM] in assay [9].
Turning to `CN(C)c1ccc([N+](=O)[O-])c([N+](=O)[O-])c1`, the growth in assay [1] was 103% and 113%; in assay [2], 113% and 104%; in assay [3] it was 100%; in assay [4], 98.4% and 99.1%; in [5], 111% and 95.3%; in assay [6], 106% and 111%. Besides, the growth in [7] is 112% and 106%; in assay [8], 128% and 104%; in assay [9] it was 95.7% and 88.2%.
Turning to `COCC1OC2OC3C(COC)OC(OC4C(COC)OC(OC5C(COC)OC(OC6C(COC)OC(OC7C(COC)OC(OC8C(COC)OC(OC1C(O)C2O)C(O)C8O)C(O)C7O)C(O)C6O)C(O)C5O)C(O)C4O)C(O)C3O` (configuration not stated) (tested in a mixture with another compound), the growth was 113% in assay [1]; 99.5% in [2]; 127% in assay [3]; 115% in assay [4]; 129% in assay [5]; 105% in assay [6]. The results for the growth in [7], in assay [8] and in assay [9] were 111%, 111% and 117%, respectively.
As for `C(=NC1CCCCC1)=NC1CCCCC1`, the growth is 107% and 97.9% in assay [1]; 97.8% and 69% in assay [2]; 108% and 53.2% in [3]; 97.2% and 88.3% in assay [4]; 109% and 94.6% in [5]; 108% and 88.2% in assay [6]. For the same compound, the growth in [7] was 87%; in [8], 101% and 97.7%; in assay [9], 133% and 44.3%.
As for `CNC(=O)O/N=C(\SC)C(=O)N(C)C`, the growth in assay [1] is 117%; in [2], 89.2%; in assay [3], 117%; in [4], 110%; in assay [5], 105%; in [6] it was 105%. The values for the growth in assay [7], in assay [8] and in assay [9] were 113%, 103% and 103%, respectively.
Consider `COc1ccc(O)c2c(=O)c3c(OC)cc4c(c3oc12)[C@@H]1C=CO[C@@H]1O4`, for which the growth is 21.9% in assay [1]; 101% in [2]; 62.8% in assay [3]; 67% in assay [4]; 61.6% in assay [5]; 54.9% in assay [6]. For the same compound, the growth in assay [7] was 81.6%; in assay [8], 37.9%; in assay [9], 89.6%.
For `Cc1ccc(P(=O)(O)O)cc1`, the growth in assay [1] is 116%; in assay [2], 98.9%; in assay [3] it was 96%; in assay [4], 98.6%; in assay [5], 98.8%; in [6], 109%. Also, the growth in assay [7] was 100%; in [8] it was 94.2%; in assay [9], 103%.
